What was measured:
Type in all cases: functional
[1] = biological target: Solute carrier family 2, facilitated glucose transporter member 1 (Homo sapiens) (UniProt P11166); experiment: ST_JUDE_LEISH: Cytotoxicity at 2uM final concentration against transgenic Leishmania Mexicana promastigotes LmGLUT1 that are glucose transport deficient and complemented with the human glucose transporter GLUT1. Activity is measured by DNA content using SYBR green in vitro
[2] = biological target: Hexose transporter 1 (Plasmodium falciparum) (UniProt O97467); experiment: ST_JUDE_LEISH: Cytotoxicity at 2uM final concentration against transgenic Leishmania Mexicana promastigotes LmPfHT that are glucose transport deficient and complemented with the Plasmodium falciparum hexose transporter. Activity is measured by DNA content using SYBR green in vitro
[3] = biological target: Glucose transporter (Leishmania mexicana) (UniProt O61059); experiment: ST_JUDE_LEISH: Cytotoxicity at 2uM final concentration against transgenic Leishmania Mexicana promastigotes LmGT2 that are glucose transport deficient and complemented with the L. Mexicana glucose transporter 2. Activity is measured by DNA content using SYBR green in vitro

Solute carrier family 2, facilitated glucose transporter member 1 (Homo sapiens), sequence (P11166 whole entry): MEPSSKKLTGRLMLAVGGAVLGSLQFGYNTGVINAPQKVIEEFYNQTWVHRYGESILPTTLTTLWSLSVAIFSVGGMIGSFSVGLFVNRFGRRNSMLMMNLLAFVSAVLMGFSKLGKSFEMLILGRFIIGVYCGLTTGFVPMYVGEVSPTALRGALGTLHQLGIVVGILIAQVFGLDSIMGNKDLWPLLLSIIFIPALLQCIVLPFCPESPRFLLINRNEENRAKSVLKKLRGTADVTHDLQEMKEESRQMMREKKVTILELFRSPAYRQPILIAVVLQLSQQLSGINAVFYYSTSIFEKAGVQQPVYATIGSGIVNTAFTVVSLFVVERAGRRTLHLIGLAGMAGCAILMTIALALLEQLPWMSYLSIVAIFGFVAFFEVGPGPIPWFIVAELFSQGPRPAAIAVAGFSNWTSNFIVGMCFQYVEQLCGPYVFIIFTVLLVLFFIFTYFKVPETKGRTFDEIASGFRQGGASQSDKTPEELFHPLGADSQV

CC1CCCCN1CCCNC(=O)c1cccc(-c2cc3cc(Cl)c(Cl)cc3[nH]2)c1 (configuration not stated)
inhibition [1]: 3.16% | inhibition [2]: 3.02% | inhibition [3]: 4.99%

Cc1cc(N/N=C/c2ccc([N+](=O)[O-])cc2)c2ccc(F)cc2n1
inhibition [1]: 2.33% | inhibition [2]: 3.03% | inhibition [3]: -1.86%

O=C(/C=C/c1ccc(Cl)c(Cl)c1)NCCCCCN1CCC(NC(=O)NC2CCCC2)CC1
inhibition [1]: 1.11% | inhibition [2]: 1.93% | inhibition [3]: 0.26%

COc1cccc(C23NC(=Nc4nc5ccccc5[nH]4)NC2(c2cccc(OC)c2)NC(=Nc2nc4ccccc4[nH]2)N3)c1 (configuration not stated)
inhibition [1]: 6.07% | inhibition [2]: 4.74% | inhibition [3]: 3.29%

O=C(Nc1cc(Cl)ccc1O)c1ccc(Oc2ccc(C(=O)Nc3cc(Cl)ccc3O)cc2)cc1
inhibition [1]: -1.36% | inhibition [2]: -1.96% | inhibition [3]: -1%

O=C(Nc1ccc(I)cc1)Nc1ccc(Cn2ncc(N3CCCNCC3)c(Cl)c2=O)cc1
inhibition [1]: -2.09% | inhibition [2]: -3.01% | inhibition [3]: 0.24%

CS(=O)(=O)CCNCc1nc(-c2ccc3ncnc(Nc4ccc(OCc5cccc(F)c5)c(Cl)c4)c3c2)cs1
inhibition [1]: 3.7% | inhibition [2]: 2.03% | inhibition [3]: -1.62%

CC(=O)N(C)c1ccc(C(=O)Nc2cccc(-c3cccc(-c4nc5cccc(C)c5[nH]4)c3)c2)cc1
inhibition [1]: 3.67% | inhibition [2]: 3.97% | inhibition [3]: 0.08%

O=C(NCCN1Cc2ccccc2C1=O)c1ccc(Oc2ccc(C(=O)NCCN3Cc4ccccc4C3=O)cc2)cc1
inhibition [1]: -0.35% | inhibition [2]: 0.02% | inhibition [3]: -0.4%

O=C(NCCN1CCN(S(=O)(=O)c2ccc(OC3CCNCC3)c(Br)c2)CC1)c1ccc(Cl)c(Cl)c1
inhibition [1]: 3.33% | inhibition [2]: 3.46% | inhibition [3]: 4.49%

COCCN1CCC(N(CC2(O)CCN(c3ccc(C(F)(F)F)cc3)CC2)C(=O)Cn2c(SCc3cccc(F)c3F)cc(=O)c3ccccc32)CC1
inhibition [1]: -0.38% | inhibition [2]: 0.65% | inhibition [3]: 0.85%

O=C(NCC1CCN(Cc2ccc3c(c2)OCCO3)C1)c1cc(-c2ccccc2F)cs1 (configuration not stated)
inhibition [1]: 4.88% | inhibition [2]: 4.71% | inhibition [3]: 7.55%

CCCOc1ccc(C=C(CC(=O)O)c2nc3ccccc3s2)cc1OCC
inhibition [1]: 2.27% | inhibition [2]: 2.53% | inhibition [3]: -7.54%

CC(C)[C@@H](C(=O)NCc1cccc(C(F)(F)F)c1)N1C(=O)CCC1C(=O)Nc1ccc([N+](=O)[O-])cc1 (some centres not stated)
inhibition [1]: 2.24% | inhibition [2]: 1.67% | inhibition [3]: 2.73%

COc1ccc(N2CCc3c(-c4cccc5cnccc45)cc(C)nc32)c(C)c1
inhibition [1]: -0.79% | inhibition [2]: 0.13% | inhibition [3]: -0.88%

Cc1ccc(C2=NNC3(S2)C(=O)Nc2ccc(C)cc23)cc1 (configuration not stated)
inhibition [1]: -2.4% | inhibition [2]: 2.71% | inhibition [3]: 3.44%

COc1ccc(N2CCN(CCCCNCc3ccc(NC(=O)c4cc(Cl)cc(Cl)c4)cc3)CC2)c(OC)c1
inhibition [1]: 3.33% | inhibition [2]: 2.32% | inhibition [3]: 1.31%

O=[N+]([O-])c1ccc2nc(Nc3ccc(Cl)c(Cl)c3)c(Nc3ccc(Cl)c(Cl)c3)nc2c1
inhibition [1]: 0.54% | inhibition [2]: 1.45% | inhibition [3]: 1.69%

O=C(c1cc(-c2ccco2)n[nH]1)N1CCN(S(=O)(=O)c2ccc(Cl)cc2)CC1
inhibition [1]: -0.38% | inhibition [2]: -0.62% | inhibition [3]: -1.09%

O=C(/C=C/c1ccc(Cl)c(Cl)c1)NCCCCCN1CCC(C(=O)Nc2ccc3c(c2)OCO3)CC1
inhibition [1]: 6.29% | inhibition [2]: 5.08% | inhibition [3]: 5.17%

CNC(=O)c1cnc(Nc2ccc(N3CCN(C)CC3)cc2)nc1Nc1ccccc1OC
inhibition [1]: 4.96% | inhibition [2]: 4.09% | inhibition [3]: 3.41%

CC(=O)N[C@H](C(=O)Nc1cccc(-c2ccc(-c3nc4cccc(C)c4[nH]3)s2)c1)C(C)C
inhibition [1]: 3.65% | inhibition [2]: 2.85% | inhibition [3]: 2.08%

Cc1cc(NCC(c2ccccc2)c2ccccc2)nc(NCc2ccc(C(F)(F)F)cc2)n1
inhibition [1]: 5.66% | inhibition [2]: 6.13% | inhibition [3]: 3.66%

COc1cccc(-c2ccc(C(=O)NC3CCN(Cc4ccc(C(C)(C)C)cc4)CC3)s2)c1
inhibition [1]: 0.02% | inhibition [2]: 0.82% | inhibition [3]: -1.18%

O=C(CCc1ccccc1)N[C@H](Cc1c[nH]c2ccccc12)C(=O)N1CCC(NCc2ccc3c(c2)Cc2ccccc2-3)CC1
inhibition [1]: 7.69% | inhibition [2]: 7.43% | inhibition [3]: 7.1%

CCOc1ccc2c(=NN=Cc3cc(OC)c(OC)c(OC)c3)cc(C)[nH]c2c1
inhibition [1]: 2.5% | inhibition [2]: 1.22% | inhibition [3]: -0.3%

CCN(CC)CCN(Cc1ccc(-c2ccc(C(F)(F)F)cc2)cc1)C(=O)Cn1c(CCc2ccc(F)cc2)nc(=O)c2sccc21
inhibition [1]: 2.57% | inhibition [2]: 1.22% | inhibition [3]: 2.92%

COc1cc(F)c2ncc(Cl)c([C@H](O)CN3CCC(NCc4ccc5c(n4)NC(=O)CO5)CC3)c2c1
inhibition [1]: -1.35% | inhibition [2]: 0.88% | inhibition [3]: 0.03%

Cc1cc(NC(=O)c2ccc(S(=O)(=O)N(Cc3ccccc3)C(C)C)cc2)no1
inhibition [1]: 3.7% | inhibition [2]: 3.18% | inhibition [3]: 3.77%

O=C(NCc1cccc(F)c1)c1ccc(O)c(-c2cc(Cl)cc(Cl)c2)c1
inhibition [1]: 4.04% | inhibition [2]: 3.75% | inhibition [3]: 4.34%

COc1ccc(CN2CCC(CNCCc3ccccc3Oc3ccccc3)CC2)cc1
inhibition [1]: -1.06% | inhibition [2]: -1.31% | inhibition [3]: -2.59%

CC(=O)N(C)c1cccc(C(=O)Nc2cccc(-c3cccc(-c4nc5cccc(C)c5[nH]4)c3)c2)c1
inhibition [1]: 13.3% | inhibition [2]: 3.96% | inhibition [3]: 11.4%

COCCCNC(=O)[C@H]1CNCCN1C(=O)c1ccccc1
inhibition [1]: 1% | inhibition [2]: 0.97% | inhibition [3]: 3.67%

Clc1ncnc2scc(-c3ccc(Br)cc3)c12
inhibition [1]: 7.74% | inhibition [2]: 6.35% | inhibition [3]: 3.52%

COc1ccc(NC(=O)c2ccc(C=Cc3ccc(C(F)(F)F)cc3)cc2)cc1N1CCN(C)CC1
inhibition [1]: 0.43% | inhibition [2]: 0.25% | inhibition [3]: -0.41%

COc1cc(O)c2c(=O)c(OC)c(-c3cccc(Cl)c3OCC(=O)O)oc2c1OC
inhibition [1]: -2.29% | inhibition [2]: -1.48% | inhibition [3]: -0.46%

Cc1noc(C)c1-c1cccc(CNCc2ccc(-c3ccc(-c4nc5cc(F)ccc5[nH]4)cc3)cc2)c1
inhibition [1]: 8.14% | inhibition [2]: 6.89% | inhibition [3]: 3.46%

CN(C)CCN(Cc1ccccc1-c1ccc(CNCCc2ccccc2)cc1)C(=O)c1ccccc1
inhibition [1]: 3.46% | inhibition [2]: 2.83% | inhibition [3]: 3.1%

CCN(CCCN1CCCCC1)c1nccc(Nc2ccc(Cl)cc2)n1
inhibition [1]: 2.03% | inhibition [2]: 0.37% | inhibition [3]: 1.18%

Cc1cnc(N2CCN(CCCN3CCCC3)CC2)nc1Oc1ccc(-n2ccnc2)cc1
inhibition [1]: 2.28% | inhibition [2]: 2% | inhibition [3]: 3.96%

CCCN(CCC)CCCN(CCCN(CCC)CCC)c1cc(C)nc(Nc2ccc(Cl)cc2)n1
inhibition [1]: 3.33% | inhibition [2]: 1.71% | inhibition [3]: 2.52%

O=C(NCCN1CCCC1)c1ccc(-c2ccc(-c3nc4cc(C(F)(F)F)ccc4[nH]3)s2)cc1
inhibition [1]: 3.7% | inhibition [2]: 2.28% | inhibition [3]: 3.38%

N#Cc1cccc(NC(=O)c2cccc(S(=O)(=O)NC3CCN(CC4CCCCC4)C3)c2)c1 (configuration not stated)
inhibition [1]: 0.54% | inhibition [2]: 1.11% | inhibition [3]: 3.37%

CC(C)Nc1cc(C(=O)N[C@@H](Cc2ccccc2)[C@H](O)CNCc2cccc(C(F)(F)F)c2)c(F)c(N2CCCCS2(=O)=O)c1
inhibition [1]: 7.12% | inhibition [2]: 6.09% | inhibition [3]: 7.07%

CC(C)COc1cc(C(=O)Nc2cnc3ccccc3c2)ccc1[N+](=O)[O-]
inhibition [1]: 11.9% | inhibition [2]: 10.8% | inhibition [3]: 10.9%

COC(=O)c1cc(C(O)CNC(C)CCc2cccc(F)c2)ccc1O (configuration not stated)
inhibition [1]: 2.72% | inhibition [2]: 2.7% | inhibition [3]: 2.89%

CCC[C@@H]([C@@H](CC1CCCCC1)C(=O)N[C@@H](CCCCNS(C)(=O)=O)C(=O)Nc1nccs1)N(O)C=O
inhibition [1]: 1.61% | inhibition [2]: 3.98% | inhibition [3]: -0.28%

CC(C)n1ncc2c(C(=O)N3CCCc4ccccc43)cc(-c3ccccc3)nc21
inhibition [1]: 4.46% | inhibition [2]: 2.95% | inhibition [3]: 3.97%

COc1cc(C2=NN(S(=O)(=O)c3c(Cl)cc(Cl)cc3Cl)CCCC2)ccc1Cl
inhibition [1]: 2.1% | inhibition [2]: 2.71% | inhibition [3]: 4.36%

COc1ccc(CN2CCCN(Cc3cccc(C(=O)Nc4ccc(C(C)(C)C)cc4)c3)CC2)cc1
inhibition [1]: 7.71% | inhibition [2]: 5.46% | inhibition [3]: 3.17%

Cc1[nH]c2ccc(O)cc2c1C1CCN(CCCCCNC(=O)/C=C/c2ccc(Cl)c(Cl)c2)CC1
inhibition [1]: 0.59% | inhibition [2]: 0.7% | inhibition [3]: 0.96%

O=C(Nc1ccc(F)cc1)NC1CCN(c2ccnc3cc(Cl)ccc23)CC1
inhibition [1]: 3.63% | inhibition [2]: 3.1% | inhibition [3]: 1.68%

FC(F)(F)c1ccc2nccc(NCc3ccccc3)c2c1
inhibition [1]: 6.8% | inhibition [2]: 5.96% | inhibition [3]: 1.41%

COc1ccc2nc3cc(Cl)ccc3c(NCc3ccccc3)c2c1
inhibition [1]: 2.39% | inhibition [2]: 2.92% | inhibition [3]: -0.49%

O=C(Nc1ccc(Oc2cccnc2)cc1)C1CCN(Cc2cc(Cl)ccc2O)CC1
inhibition [1]: 2.3% | inhibition [2]: 4.55% | inhibition [3]: 1.47%

CCCCC(=O)Nc1cc(=O)[nH]c2nc(-c3ccc(Cl)cc3)nn12
inhibition [1]: -1.02% | inhibition [2]: 3.54% | inhibition [3]: -0.39%

CO/C(=C\C=C\c1cc2cc(Cl)c(Cl)cc2[nH]1)C(=O)NCCCNC12CC3CC(CC(C3)C1)C2
inhibition [1]: 3.15% | inhibition [2]: 1.55% | inhibition [3]: 0.89%

O=C(Nc1cccc(CN2CCCN(Cc3ncc[nH]3)CC2)c1)c1ccc(-c2ccccc2)cc1
inhibition [1]: 0.65% | inhibition [2]: 1.21% | inhibition [3]: 2.54%

O=C1OC(c2cc3ccccc3n2S(=O)(=O)c2ccccc2)(c2cc3ccccc3n2S(=O)(=O)c2ccccc2)c2ccccc21
inhibition [1]: 1.65% | inhibition [2]: 1.8% | inhibition [3]: 2.01%

CN1CCCN(Cc2cccc(-c3cccc(NC(=O)c4cccc(C#N)c4)c3)c2)CC1
inhibition [1]: 12.8% | inhibition [2]: 11.4% | inhibition [3]: 10.3%

N=C(/N=C(/NCCCCCCN/C(=N/C(=N)NCc1ccc(Cl)c(Cl)c1)N1CCCCC1)N1CCCCC1)NCc1ccc(Cl)c(Cl)c1
inhibition [1]: 8.42% | inhibition [2]: 9.68% | inhibition [3]: 8.06%

C[C@@H](Oc1cc(-n2cnc3ccc(OCC4CCN(S(C)(=O)=O)CC4)cc32)sc1C(N)=O)c1ccccc1C(F)(F)F
inhibition [1]: 11.6% | inhibition [2]: 9.1% | inhibition [3]: 4.63%

Cc1ccc2c(-c3ccc([N+](=O)[O-])o3)cc(C)nc2c1
inhibition [1]: 54.3% | inhibition [2]: 46.4% | inhibition [3]: 7.05%

c1ccc(-c2cc(NCCNc3cc(-c4ccccc4)nc4ccccc34)c3ccccc3n2)cc1
inhibition [1]: -1.99% | inhibition [2]: 6.2% | inhibition [3]: 15.2%

Nc1ncc(-c2ccc(NC(=O)Nc3cc(C(F)(F)F)ccc3F)cc2)c(N)n1
inhibition [1]: -0.9% | inhibition [2]: 0.23% | inhibition [3]: 0.6%

O=C(NCCCNc1nc2ccccc2[nH]1)c1cccc(OC(F)(F)F)c1
inhibition [1]: 2.27% | inhibition [2]: -0.62% | inhibition [3]: 1.46%

CCOc1c(Br)cc(Cl)cc1CNCCCNc1nc2ccccc2[nH]1
inhibition [1]: 1.77% | inhibition [2]: 1.74% | inhibition [3]: 3%

CC(C)CCNc1nc(NCCc2ccccc2)c2cc(O)ccc2n1
inhibition [1]: 7.05% | inhibition [2]: 3.99% | inhibition [3]: -2.18%

Cc1ccc(NC(=O)c2ccc3ncccc3c2)cc1OC1CCN(CCC(C)C)CC1
inhibition [1]: 3.07% | inhibition [2]: 2.35% | inhibition [3]: 4.09%

Source: ChEMBL document CHEMBL3433997, “St. Jude Leishmania screening dataset” (2016)
